Test results as given in the supplement of paper PMC10849652.
Targets with a hit are over-represented here; the source holds about 8,800 in all. About 0.5% of all pairs of compound and target were hits.

Key:
Assay in all cases: log2 fold change, soluble protein after heating vs DMSO (PISA); higher = thermal stabilisation; K562 lysate, 10 uM; active = over 0.2 and 3.5 SD of the protein, either way, in both replicates (recomputed)
[1] = compound: NCC(=O)Nc1ccc(-n2nc(C(F)(F)F)cc2-c2ccc3c(ccc4ccccc43)c2)cc1
Outline: (§1)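 Dounce homogenisation of K562 pellets in PBS pH 7.4 with 1 mM MgCl2 produced a crude extract, used at 1 mg/mL protein. Exposure to 10 μM compound lasted 30 min, and aliquots were then heated for 3 min across 48°C-58°C, pooled and brought to 0.5% NP-40 at 4°C. The supernatant after 21,000xg for 90 min was quantified by TMTpro 16plex LC-MS/MS with channel sums equalised. Duplicate values are given as log-two fold change in thermal stability relative to solvent controls.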

vorinostat = compound: O=C(CCCCCCC(=O)Nc1ccccc1)NO [vorinostat]
Outline: as §1

silmitasertib = compound: O=C(O)c1ccc2c(c1)nc(Nc1cccc(Cl)c1)c1ccncc12 [silmitasertib]
Outline: as §1

[2] = compound: O=C1NC(=O)C(c2cnc3ccccn23)=C1c1cn2c3c(cc(F)cc13)CN(C(=O)N1CCCCC1)CC2
Outline: as §1

entospletinib = compound: c1cn2cc(-c3ccc4cn[nH]c4c3)nc(Nc3ccc(N4CCOCC4)cc3)c2n1 [entospletinib]
Outline: as §1

Measured: log2 fold change

RASA2 (UniProt Q15283)
active: vorinostat -0.275
inactive: [1] -0.007 | silmitasertib 0.021 | [2] -0.006 | entospletinib 0.023

RPS9 (UniProt P46781)
inactive: [1] -0.03 | vorinostat 0.125 | silmitasertib 0.042 | [2] 0.002 | entospletinib 0.004

RPS18 (UniProt P62269)
inactive: [1] 0.033 | vorinostat 0.081 | silmitasertib 0.019 | [2] 0.007 | entospletinib -0.02

RABL3 (UniProt Q5HYI8)
inactive: [1] 0.031 | vorinostat -0.126 | silmitasertib 0.445 | [2] -0.039 | entospletinib 0

RAD50 isoform 2 (UniProt Q92878)
Chain of UniProt Q92878 (Q92878 whole entry, looked up): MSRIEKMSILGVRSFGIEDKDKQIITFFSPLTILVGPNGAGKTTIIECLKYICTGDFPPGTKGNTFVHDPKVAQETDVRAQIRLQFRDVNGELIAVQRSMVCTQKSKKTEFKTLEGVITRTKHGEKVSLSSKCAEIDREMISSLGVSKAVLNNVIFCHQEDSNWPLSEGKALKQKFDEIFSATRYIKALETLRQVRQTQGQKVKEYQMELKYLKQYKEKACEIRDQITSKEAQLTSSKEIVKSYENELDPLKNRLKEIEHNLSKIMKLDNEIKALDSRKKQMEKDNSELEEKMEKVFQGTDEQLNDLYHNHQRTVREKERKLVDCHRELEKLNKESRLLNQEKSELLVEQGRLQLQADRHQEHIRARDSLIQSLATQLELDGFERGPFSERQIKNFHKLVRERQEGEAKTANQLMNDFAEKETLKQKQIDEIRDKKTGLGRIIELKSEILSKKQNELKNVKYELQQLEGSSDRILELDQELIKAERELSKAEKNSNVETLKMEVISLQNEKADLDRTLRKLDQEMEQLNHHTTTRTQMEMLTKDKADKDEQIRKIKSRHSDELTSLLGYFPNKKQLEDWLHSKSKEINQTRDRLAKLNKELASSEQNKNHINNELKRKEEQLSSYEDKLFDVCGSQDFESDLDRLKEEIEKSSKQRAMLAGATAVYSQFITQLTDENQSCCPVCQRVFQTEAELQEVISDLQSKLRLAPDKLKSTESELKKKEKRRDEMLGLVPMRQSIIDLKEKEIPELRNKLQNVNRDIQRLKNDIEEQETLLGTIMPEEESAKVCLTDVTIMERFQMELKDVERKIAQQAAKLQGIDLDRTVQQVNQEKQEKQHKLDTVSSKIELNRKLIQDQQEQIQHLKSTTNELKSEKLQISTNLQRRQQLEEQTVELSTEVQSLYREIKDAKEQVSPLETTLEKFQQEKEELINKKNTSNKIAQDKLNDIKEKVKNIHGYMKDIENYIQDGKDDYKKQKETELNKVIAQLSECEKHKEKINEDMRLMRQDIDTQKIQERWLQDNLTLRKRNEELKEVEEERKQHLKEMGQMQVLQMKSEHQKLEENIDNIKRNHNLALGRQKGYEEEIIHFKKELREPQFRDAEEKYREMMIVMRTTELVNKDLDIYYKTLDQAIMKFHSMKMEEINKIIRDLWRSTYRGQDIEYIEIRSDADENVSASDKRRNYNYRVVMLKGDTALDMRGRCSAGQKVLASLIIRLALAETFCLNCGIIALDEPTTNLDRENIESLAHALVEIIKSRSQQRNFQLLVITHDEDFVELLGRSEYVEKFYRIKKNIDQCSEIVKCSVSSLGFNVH
inactive: [1] -0.005 | silmitasertib 0.024 | [2] -0.009 | entospletinib -0.003
active: vorinostat -0.458

RIOK2 (UniProt Q9BVS4)
Chain of UniProt Q9BVS4 (Q9BVS4 whole entry, looked up): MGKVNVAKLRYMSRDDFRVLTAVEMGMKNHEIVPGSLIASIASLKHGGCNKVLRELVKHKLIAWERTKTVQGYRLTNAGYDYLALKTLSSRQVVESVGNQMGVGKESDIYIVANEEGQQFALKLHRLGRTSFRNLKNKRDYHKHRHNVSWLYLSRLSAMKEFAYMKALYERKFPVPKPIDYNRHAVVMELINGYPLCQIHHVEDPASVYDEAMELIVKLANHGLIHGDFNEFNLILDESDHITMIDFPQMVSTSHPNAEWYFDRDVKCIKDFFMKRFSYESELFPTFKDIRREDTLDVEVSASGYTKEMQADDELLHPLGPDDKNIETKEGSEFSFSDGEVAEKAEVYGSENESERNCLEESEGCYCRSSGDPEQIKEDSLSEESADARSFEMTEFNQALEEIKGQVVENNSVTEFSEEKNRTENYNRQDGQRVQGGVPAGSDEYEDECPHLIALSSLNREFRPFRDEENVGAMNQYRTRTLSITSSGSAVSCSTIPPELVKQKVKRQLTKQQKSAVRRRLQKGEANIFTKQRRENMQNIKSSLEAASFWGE
inactive: [1] -0.022 | vorinostat -0.098 | silmitasertib 0.096 | [2] 0.008 | entospletinib 0.315

RHOU (UniProt Q7L0Q8)
inactive: [1] 0.019 | vorinostat -0.116 | silmitasertib 0.058 | [2] -0.039 | entospletinib 0.024

RALA (UniProt P11233)
Chain of UniProt P11233 (P11233 whole entry, looked up): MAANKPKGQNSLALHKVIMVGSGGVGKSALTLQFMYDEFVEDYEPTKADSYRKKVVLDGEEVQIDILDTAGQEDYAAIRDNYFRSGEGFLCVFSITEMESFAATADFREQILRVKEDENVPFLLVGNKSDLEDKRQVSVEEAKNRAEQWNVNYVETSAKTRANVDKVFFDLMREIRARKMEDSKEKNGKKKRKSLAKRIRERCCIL
inactive: [1] 0.031 | vorinostat 0.129 | silmitasertib -0.062 | [2] 0 | entospletinib -0.006

RBBP7 isoform 2 (UniProt Q16576)
inactive: [1] -0.043 | vorinostat 0.03 | silmitasertib -0.012 | [2] -0.068 | entospletinib 0.024

RNF113A (UniProt O15541)
inactive: [1] 0.009 | vorinostat -0.02 | silmitasertib -0.03 | [2] -0.004 | entospletinib 0.02

RHOA (UniProt P61586)
inactive: [1] 0.03 | vorinostat 0.064 | silmitasertib -0.009 | [2] 0 | entospletinib 0.022

SEC61G (UniProt P60059)
inactive: [1] -0.047 | vorinostat 0.005 | silmitasertib 0.013 | [2] 0.232 | entospletinib -0.034

REEP5 (UniProt Q00765)
inactive: [1] -0.034 | vorinostat 0.001 | silmitasertib -0.025 | [2] 0.02 | entospletinib 0.015

RNF2 (UniProt Q99496)
inactive: [1] -0.015 | vorinostat -0.037 | silmitasertib 0.021 | [2] 0.008 | entospletinib -0.033

RPN2 (UniProt P04844)
inactive: [1] -0.007 | vorinostat 0.118 | silmitasertib 0.008 | [2] -0.04 | entospletinib -0.009

REL isoform 2 (UniProt Q04864)
inactive: [1] -0.052 | silmitasertib 0.07 | [2] -0.004 | entospletinib 0.019
active: vorinostat -0.351

RABEPK (UniProt Q7Z6M1)
inactive: [1] 0.008 | silmitasertib 0.032 | [2] 0.014 | entospletinib 0.009
active: vorinostat -0.441

RBM4 (UniProt Q9BWF3)
Chain of UniProt Q9BWF3 (Q9BWF3 whole entry, looked up): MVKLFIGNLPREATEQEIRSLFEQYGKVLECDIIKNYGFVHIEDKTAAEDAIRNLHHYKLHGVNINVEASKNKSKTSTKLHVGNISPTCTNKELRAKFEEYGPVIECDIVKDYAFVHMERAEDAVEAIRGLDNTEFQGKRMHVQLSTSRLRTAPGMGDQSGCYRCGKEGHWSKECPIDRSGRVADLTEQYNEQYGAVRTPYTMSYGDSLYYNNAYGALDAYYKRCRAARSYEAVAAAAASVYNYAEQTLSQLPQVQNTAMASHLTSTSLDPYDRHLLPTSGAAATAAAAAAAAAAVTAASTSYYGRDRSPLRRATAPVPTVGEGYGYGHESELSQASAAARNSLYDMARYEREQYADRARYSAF
inactive: [1] -0.04 | vorinostat -0.172 | silmitasertib 0.035 | [2] -0.097 | entospletinib 0.001

SCD (UniProt O00767)
inactive: [1] -0.045 | vorinostat 0.021 | silmitasertib -0.057 | [2] -0.028 | entospletinib 0.017

SCAF1 (UniProt Q9H7N4)
inactive: [1] -0.172 | vorinostat -0.076 | silmitasertib 0.042 | [2] -0.04 | entospletinib 0.025

RAP1B (UniProt P61224)
inactive: [1] 0.048 | vorinostat 0.078 | silmitasertib -0.036 | [2] -0.024 | entospletinib -0.012

RPS29 (UniProt P62273)
inactive: [1] -0.105 | vorinostat 0.145 | silmitasertib -0.03 | [2] 0.205 | entospletinib -0.085

RAP1GAP isoform 4 (UniProt P47736)
Chain of UniProt P47736 (P47736 whole entry, looked up): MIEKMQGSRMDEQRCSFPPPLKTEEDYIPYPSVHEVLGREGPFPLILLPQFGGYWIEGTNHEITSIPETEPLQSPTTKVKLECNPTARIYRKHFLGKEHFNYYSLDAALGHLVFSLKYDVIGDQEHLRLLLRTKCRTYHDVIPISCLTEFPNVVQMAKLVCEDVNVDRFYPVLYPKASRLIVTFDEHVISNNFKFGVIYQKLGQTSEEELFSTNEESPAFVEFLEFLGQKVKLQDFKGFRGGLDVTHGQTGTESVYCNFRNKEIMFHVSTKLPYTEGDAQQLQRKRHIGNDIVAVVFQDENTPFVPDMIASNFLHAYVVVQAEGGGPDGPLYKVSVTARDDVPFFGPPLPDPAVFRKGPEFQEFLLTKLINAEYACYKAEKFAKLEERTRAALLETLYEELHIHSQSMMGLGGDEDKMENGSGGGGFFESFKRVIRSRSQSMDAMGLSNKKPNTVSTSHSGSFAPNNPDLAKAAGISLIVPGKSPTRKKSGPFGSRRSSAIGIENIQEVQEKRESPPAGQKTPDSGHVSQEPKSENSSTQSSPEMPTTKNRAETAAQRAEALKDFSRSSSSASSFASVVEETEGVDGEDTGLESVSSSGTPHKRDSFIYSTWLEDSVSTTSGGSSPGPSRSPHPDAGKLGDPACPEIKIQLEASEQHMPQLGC
active: vorinostat -0.419
inactive: [1] -0.058 | silmitasertib -0.035 | [2] 0.022 | entospletinib -0.012

SEC13 isoform 3 (UniProt P55735)
Chain of UniProt P55735 (P55735 whole entry, looked up): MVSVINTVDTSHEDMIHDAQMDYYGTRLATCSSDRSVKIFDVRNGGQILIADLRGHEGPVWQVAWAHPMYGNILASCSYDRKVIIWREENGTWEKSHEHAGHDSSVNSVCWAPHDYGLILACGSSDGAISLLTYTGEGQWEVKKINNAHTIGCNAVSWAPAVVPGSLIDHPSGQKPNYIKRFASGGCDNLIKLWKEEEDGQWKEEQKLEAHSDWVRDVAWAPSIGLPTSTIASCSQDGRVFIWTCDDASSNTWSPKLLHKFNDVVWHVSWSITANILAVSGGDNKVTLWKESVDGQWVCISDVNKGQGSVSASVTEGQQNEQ
inactive: [1] -0.01 | vorinostat -0.115 | silmitasertib 0.021 | [2] -0.045 | entospletinib -0.001

RAE1 (UniProt P78406)
inactive: [1] 0.007 | vorinostat -0.126 | silmitasertib -0.022 | [2] -0.062 | entospletinib -0.024

SEC16A isoform 5 (UniProt O15027)
inactive: [1] 0.053 | silmitasertib 0.008 | [2] -0.029 | entospletinib -0.015
active: vorinostat -0.281

SAR1A (UniProt Q9NR31)
inactive: [1] 0.004 | vorinostat 0.056 | silmitasertib -0.077 | [2] -0.039 | entospletinib -0.089

RCAN1 (UniProt P53805)
inactive: [1] 0.082 | vorinostat -0.197 | silmitasertib 0.02 | [2] 0.02 | entospletinib 0.031

RBM23 isoform 2 (UniProt Q86U06)
inactive: [1] 0.121 | vorinostat -0.334 | silmitasertib -0.019 | [2] -0.113 | entospletinib 0.037

RIPK1 (UniProt Q13546)
Chain of UniProt Q13546 (Q13546 whole entry, looked up): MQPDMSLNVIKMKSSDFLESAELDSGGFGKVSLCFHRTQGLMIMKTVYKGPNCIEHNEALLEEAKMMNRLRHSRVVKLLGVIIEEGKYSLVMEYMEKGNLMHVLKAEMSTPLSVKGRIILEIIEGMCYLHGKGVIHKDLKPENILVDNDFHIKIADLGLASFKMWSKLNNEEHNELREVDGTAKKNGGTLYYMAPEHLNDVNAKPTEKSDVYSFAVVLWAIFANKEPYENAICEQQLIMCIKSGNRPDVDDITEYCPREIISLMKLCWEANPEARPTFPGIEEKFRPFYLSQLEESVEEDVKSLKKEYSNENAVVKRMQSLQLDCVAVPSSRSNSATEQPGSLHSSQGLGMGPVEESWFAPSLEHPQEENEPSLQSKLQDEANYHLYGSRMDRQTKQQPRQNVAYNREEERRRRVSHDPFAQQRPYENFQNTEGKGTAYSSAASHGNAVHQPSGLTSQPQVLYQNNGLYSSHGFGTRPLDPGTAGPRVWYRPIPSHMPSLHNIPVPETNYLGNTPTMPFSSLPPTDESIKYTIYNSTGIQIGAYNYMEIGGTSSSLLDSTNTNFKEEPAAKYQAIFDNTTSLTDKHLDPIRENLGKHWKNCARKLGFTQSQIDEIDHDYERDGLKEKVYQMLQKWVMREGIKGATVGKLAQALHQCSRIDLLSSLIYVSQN
inactive: [1] -0.021 | silmitasertib -0.037 | [2] -0.013 | entospletinib 0.011
active: vorinostat -0.292

RAB21 (UniProt Q9UL25)
inactive: [1] 0.017 | vorinostat -0.235 | silmitasertib -0.021 | [2] 0.029 | entospletinib 0.02

RDH10 (UniProt Q8IZV5)
Chain of UniProt Q8IZV5 (Q8IZV5 whole entry, looked up): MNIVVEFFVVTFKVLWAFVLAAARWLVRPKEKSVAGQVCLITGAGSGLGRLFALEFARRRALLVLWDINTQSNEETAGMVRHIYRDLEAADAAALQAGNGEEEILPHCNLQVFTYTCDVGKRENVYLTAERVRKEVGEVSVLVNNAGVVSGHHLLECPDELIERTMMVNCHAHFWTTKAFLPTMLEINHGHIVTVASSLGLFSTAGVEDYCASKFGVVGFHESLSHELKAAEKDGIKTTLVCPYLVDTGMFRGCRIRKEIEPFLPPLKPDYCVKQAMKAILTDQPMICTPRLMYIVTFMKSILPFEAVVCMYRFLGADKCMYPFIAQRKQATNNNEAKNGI
inactive: [1] -0.038 | vorinostat -0.007 | silmitasertib 0.006 | [2] -0.042 | entospletinib 0.162

RXRB isoform 3 (UniProt P28702)
active: vorinostat -0.757
inactive: [1] 0.067 | silmitasertib 0.168 | [2] 0.07 | entospletinib 0.006

RNF168 (UniProt Q8IYW5)
inactive: [1] 0.056 | vorinostat -0.313 | silmitasertib 0.025 | [2] -0.046 | entospletinib 0.042

RCC1 isoform 2 (UniProt P18754)
active: vorinostat -0.381
inactive: [1] 0.009 | silmitasertib 0.034 | [2] 0.051 | entospletinib -0.014

RDX (UniProt P35241)
Chain of UniProt P35241 (P35241 whole entry, looked up): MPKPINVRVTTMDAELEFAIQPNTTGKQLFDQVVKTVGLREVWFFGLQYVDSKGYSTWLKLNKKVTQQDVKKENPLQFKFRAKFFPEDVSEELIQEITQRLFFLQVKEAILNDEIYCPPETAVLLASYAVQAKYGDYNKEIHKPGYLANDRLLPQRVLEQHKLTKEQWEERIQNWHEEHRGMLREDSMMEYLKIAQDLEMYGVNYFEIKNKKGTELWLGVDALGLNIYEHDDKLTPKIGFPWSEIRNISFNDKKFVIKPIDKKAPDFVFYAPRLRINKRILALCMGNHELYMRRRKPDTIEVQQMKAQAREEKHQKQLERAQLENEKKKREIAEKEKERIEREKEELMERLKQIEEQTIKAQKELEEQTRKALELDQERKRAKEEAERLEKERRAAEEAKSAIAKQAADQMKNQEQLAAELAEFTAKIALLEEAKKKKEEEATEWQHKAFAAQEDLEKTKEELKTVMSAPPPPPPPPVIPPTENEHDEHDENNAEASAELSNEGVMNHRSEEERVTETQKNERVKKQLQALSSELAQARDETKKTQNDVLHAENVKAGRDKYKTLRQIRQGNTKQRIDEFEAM
inactive: [1] 0.002 | vorinostat 0.129 | silmitasertib -0.017 | [2] -0.008 | entospletinib 0.023

RPL31 (UniProt P62899)
inactive: [1] 0.003 | vorinostat 0.126 | silmitasertib 0.007 | [2] 0.06 | entospletinib 0.021

REEP6 (UniProt Q96HR9)
inactive: [1] -0.031 | vorinostat 0.068 | silmitasertib -0.083 | [2] -0.028 | entospletinib -0.059

RNF213, A0A0A0MTC1
inactive: [1] 0.022 | silmitasertib 0.032 | [2] 0.007 | entospletinib 0.052
active: vorinostat -0.381

RIOK1 (UniProt Q9BRS2)
active: silmitasertib 0.358
inactive: [1] 0.016 | vorinostat -0.035 | [2] -0.02 | entospletinib 0.029

QSER1, A0A3B3IRW6
inactive: [1] -0.013 | silmitasertib 0.038 | [2] 0.033 | entospletinib 0.002
active: vorinostat -0.236
